# Shown are actives, neighbours in structure and some others; about 2.4% of the full set was active somewhere.
# POLI inh – qHTS for Inhibitors of Polymerase Iota | Pol iota fluorescent replication assay, 10 min | Potency, µM (series often up to 115 µM), for the others: top-dose activity, negative = inhibition, hits mostly inhibitors | hit rate 1% among 390,000 | AID 588590, 2011
# Target sequence (Q9UNA4 whole entry, looked up): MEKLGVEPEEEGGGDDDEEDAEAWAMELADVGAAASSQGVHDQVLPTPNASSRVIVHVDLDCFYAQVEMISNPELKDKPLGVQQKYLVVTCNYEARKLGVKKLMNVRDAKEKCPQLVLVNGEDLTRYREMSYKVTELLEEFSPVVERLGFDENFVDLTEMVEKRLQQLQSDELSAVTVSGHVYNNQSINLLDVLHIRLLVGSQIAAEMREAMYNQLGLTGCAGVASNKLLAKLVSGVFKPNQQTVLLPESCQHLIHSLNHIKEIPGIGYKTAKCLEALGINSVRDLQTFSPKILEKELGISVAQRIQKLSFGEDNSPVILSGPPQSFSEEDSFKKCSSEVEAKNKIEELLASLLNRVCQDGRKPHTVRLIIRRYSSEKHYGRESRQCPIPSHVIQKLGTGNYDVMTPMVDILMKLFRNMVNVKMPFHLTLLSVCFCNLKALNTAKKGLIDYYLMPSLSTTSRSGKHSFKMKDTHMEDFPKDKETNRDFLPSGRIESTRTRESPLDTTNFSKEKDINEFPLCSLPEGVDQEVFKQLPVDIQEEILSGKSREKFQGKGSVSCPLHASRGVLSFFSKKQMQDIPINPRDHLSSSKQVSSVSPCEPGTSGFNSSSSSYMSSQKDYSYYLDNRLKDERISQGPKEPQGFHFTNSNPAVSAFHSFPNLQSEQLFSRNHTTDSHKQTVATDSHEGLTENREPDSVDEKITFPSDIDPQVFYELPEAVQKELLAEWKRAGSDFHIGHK
#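 Fluorescent replication assay read twice, at 0 min and 10 min after adding 50 nM (final) substrate. Enzyme (10 nM) and compounds were first incubated 15 min at room temperature; enzyme-free buffer wells were negative controls.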
# POLK inh – qHTS for Inhibitors of Polymerase Kappa. hit rate 0.53% among 400,000. Potency, µM (titrated, usually from 107 µM), inactives show top-dose activity, negative = inhibition, most hits filed as inhibitors. DNA polymerase kappa (Homo sapiens), Q9UBT6. purified Pol kappa, fluorescent DNA synthesis assay, 10 min; further: on the % scale 0 is the no-effect control and ±100 the full control effect
#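 10 nM Pol kappa preincubated 15 min at room temperature with compounds, then reaction started with substrate at 50 nM final. Fluorescence read kinetically at 0 and 10 min; buffer-only wells served as negative control.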
# POLB inh – qHTS Assay for Inhibitors of DNA Polymerase Beta; Pol beta primer extension/strand displacement, fluorescence kinetic; P06746; hit rate 1.3% among 340,000; Potency, µM (doses to about 114 µM), inactives show at the highest dose activity change, negative = inhibition, usual class: inhibitors; further: on the % scale 0 is the no-effect control and ±100 the full control effect
#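 10 nM enzyme + cpd, 15 min RT; start with substrate 50 nM final; read 0 min and after 10 min RT. Corrected, normalized data; 4-parameter Hill curve fit.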
# L3MBTL1 block – qHTS Assay for the Inhibitors of L3MBTL1 | Potency, µM (highest dose often 57.1 µM), inactives show at the highest dose activity, negative = inhibition, most hits filed as inhibitors | hit rate 0.66% among 230,000 | AlphaScreen L3MBTL1–H3K9me1 peptide binding | AID 485360, 2010; further: on the % scale 0 is the no-effect control and ±100 the full control effect; nearly all actives have a fitted effect of over 60% in size
#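 Displacement of a biotinylated histone H3(1-15) peptide monomethylated at Lys9 (75 nM) from L3MBTL1 (50 nM) was measured by AlphaScreen after a 30 min room-temperature compound incubation; cefsulodin titration served as intraplate control.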
# Pol eta inh – qHTS for Inhibitors of Polymerase Eta; recombinant Pol eta, fluorescent DNA replication assay; Potency, µM (series often up to 114 µM), for inactives: at the highest dose activity change, negative = inhibition, hits mostly inhibitors; hit rate 1.2% among 390,000; further: on the % scale 0 is the no-effect control and ±100 the full control effect
#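 Pol eta (10 nM) was preincubated with compounds for 15 min at room temperature, after which fluorescent replication substrate (50 nM final) was added to start the reaction. Fluorescence was read kinetically at 0 and 10 min.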
# Numbers without * were called inactive; ? = inconclusive; . = no result shown; [ ] = another dose, or the depositor's remark. The call rests on the fitted dose curve; in most records, active means well fitted curve in the direction sought with a large enough effect; inconclusive means small, poorly fitted or top-dose-only effect, or another doubt; inactive means no such curve, though single readings can be large; an effect the other way counts as inactive or inconclusive. Potency means the concentration at half of the fitted maximal effect.
SMILES,POLI inh,POLK inh,POLB inh,L3MBTL1 block,Pol eta inh
O=C(Sc1cccc2cccnc12)c1ccccc1Br,.,.,6%,.,.
O=C(N/N=C/C=C/c1ccco1)c1ccccc1Cl,?,79µM*,1%,.,-5%
CCOc1ccc(NS(=O)(=O)c2ccc3[nH]cc(C(=O)NCC4CCCO4)c(=O)c3c2)cc1 (configuration not stated),?,-15%,?,1%,?
O=C(CSC(=S)N1CCCC1)Nc1cc2c(cc1Br)OCCO2,15%,1%,8%,.,-19%
Cc1noc(C)c1C(=O)N1CCC2(CCN(C(=O)NC(C)C)CC2)CC1,.,-1%[60.1 µM],.,.,.
c1ccc(COC[C@@H]2CO2)cc1,.,12%[60.1 µM],.,.,.
Cc1cccc(OCC(=O)Nc2cc(NC(=O)COc3cccc(C)c3C)cc(C(=O)O)c2)c1C,-10%,7%,10µM*,.,?
COC/C=C/C1=CC2=CC(=O)C(C)(OC(=O)c3cnc4ccccc4n3)C(=O)C2=CN1C1CCCCC1 (configuration not stated),.,.,-18%,-12%,.
O=C(NC12CC3CC(CC(C3)C1)C2)c1ccc(=O)oc1,18%,-6%,9%,24%,-3%
CCOc1ccc(C(=O)Nc2c(C)nc(Nc3ccccc3)nc2Nc2ccccc2)cc1OCC,71µM*,-20%,15%,.,-14%
Cc1ccc(-n2c(O)c(/C=N/c3ncn[nH]3)c3ccccc3c2=O)cc1,1%,-6%,13µM*,-18%,-21%
Cn1nnnc1SCC1=C(C(=O)O)N2C(=O)C(NC(=O)C(OC=O)c3ccccc3)C2SC1 (configuration not stated),.,22µM*,.,.,.
Cc1ccc(C)c(NC(=O)CCCn2nc(C)c3sc4ccccc4c3c2=O)c1,31%,2%,5%,.,-17%
CCN(CCCNC(=O)c1cc2cc3ccc(OC)cc3nc2s1)c1ccccc1,79µM*,79µM*,11µM*,-7%,?
CCc1nnc(SCc2nc(-c3ccc(OC)c(OC)c3)oc2C)c2cc3sc(C)cc3n12,-8%,-5%,23%,.,-8%
O=c1c2ccccc2cnn1Cc1nnc(-c2cccs2)o1,?,-9%,45µM*,.,-7%
CC(=O)N(/N=C1\Sc2ccccc2C1=O)c1ccccc1C,7%,1%,0%,-29%,20µM*
CCc1ccc(NC(=O)C(C)OC(=O)c2ccc(NS(=O)(=O)c3ccc(C)c([N+](=O)[O-])c3)cc2)cc1 (configuration not stated),?,?,-2%,-13%,79µM*
Cc1ccc(OCc2cc(=O)n3c(-c4ccccc4)csc3n2)cc1,56µM*,?,20µM*,.,?
Cc1sc2ncnc(NCc3cccs3)c2c1C,18%,1%,7%,1%,-18%
CS(=O)(=O)C1=NN2C(=N)/C(=C\c3ccc(OC(=O)c4ccco4)cc3)C(=O)N=C2S1,2%,-19%,?,.,-3%
O=C(O)c1ccc(Cn2ccc3ccccc32)o1,10%,-10%,?,-2%,45µM*
COc1cccc(/C=N/NC(=O)C[n+]2ccccc2)c1O,-22%,0%,0%,16µM*,-13%
Cc1ccc(NC(=O)CSC(N)=O)cc1Cl,13µM*,-3%,22%,7%,8%
Cc1cc(NS(=O)(=O)c2ccc(NC(=O)c3c(F)c(F)c(F)c(F)c3F)cc2)nc(C)n1,-1%,-10%,?,.,-5%
SMILES,POLI inh,POLK inh,POLB inh,L3MBTL1 block,Pol eta inh
Cc1ccc(NC(=O)Cn2cncc2-c2ccc([N+](=O)[O-])cc2)cc1C,?,-9%,35µM*,2%,?
O=S(=O)(c1cccs1)N1CCN(c2nc(-c3cccs3)nc3ccccc23)CC1,-4%,17%,.,.,.
C(=C\c1ccnc2ccccc12)/c1ccc(N2CCNCC2)cc1,20%,5%,.,.,.
CC(=O)N(C)C,.,-2%[60.1 µM],.,.,.
COc1cccc(/C=N/Nc2nnc(C)n2N)c1O,4µM*,-1%,0%,.,-20%
CC(=O)c1cccc(NC(=O)COc2cc3oc(=O)c(CC(C)O)c(C)c3cc2Cl)c1 (configuration not stated),56µM*,-39%,?,-6%,?
Cc1cccc(C(=O)Nc2ccc(-c3nc4ccccc4s3)cc2Cl)c1,21%,-3%[60.1 µM],24%,.,-13%
C#CCOCCOCCOCCNc1nc(N2CCN(C(=O)CCCCCCCCCCNC(=O)[C@H](CCCCN)n3cc(C[C@@H](C)CC)nn3)CC2)nc(N2CCN(C(=O)CCCCCCCCCCNC(=O)[C@H](CCCN=C(N)N)n3cc(C[C@@H](C)CC)nn3)CC2)n1,-21%,-9%,.,-6%,28µM*
Cc1cccc(-n2nc3c(c2NC(=O)c2ccco2)CSC3)c1C,14µM*,28µM*,?,-12%,13µM*
C=C(NC(=O)C(=C)NC(=O)c1csc(C2=NC3c4csc(n4)C4NC(=O)c5csc(n5)C(C(C)(O)C(C)O)NC(=O)C5CSC(=N5)/C(=C/C)NC(=O)C(C(C)O)NC(=O)c5csc(n5)C3(CC2)NC(=O)C(C)NC(=O)C(=C)NC(=O)C(=C)NC(=O)C(C(C)C)NC2C=Cc3c(C(C)O)cc(nc3C2O)C(=O)OC4C)n1)C(N)=O (configuration not stated),22µM*,-19%,.,.,?
CCCCn1c(N)c(N(CC(C)C)C(=O)c2ccc(C)o2)c(=O)[nH]c1=O,40%,-10%,.,1%,-16%
COc1ccc(Nc2nn3c(=O)c4cc5c(cc4nc3s2)OCO5)c(OC)c1,34%,-5%,3.5µM*,.,?
O=C(CSc1nc2cc(Cl)ccc2s1)NC(=O)NCc1ccco1,19%,?,45µM*,?,35µM*

# Assay outcomes: PubChem, National Center for Advancing Translational Sciences (NCATS)
